For 40 compounds, growth results are on record in PubChem BioAssay (NCI).

About 83,000 compounds went through this panel and 20% of them were active in at least one assay; those are over-represented in the sample as a whole.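 Cell lines were cultured in 96-well plates, exposed to a single compound concentration, and assessed for percent growth 48 hours later.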 The source made the active and inactive calls. How the source made its calls: active means growth percent below 10; inactive means the rest.

One assay has as its system UACC-62 melanoma. Put plainly: NCI-60 one-dose screen, 48 h (100 = growth as untreated, 0 = no growth, -100 = all killed). As to conditions: 10 µM unless noted.
Turning to `CC/C(=C(/c1ccc(Cl)cc1)c1ccc(OCCN2CCCC2)cc1)c1ccc(OC)cc1`, the growth is 96.3% (inactive).

In the case of `c1cc2[nH]ncc2cc1-c1nc2ccc3[nH]ncc3c2c2c1CCCC2`, the growth was 1.74% (active). On the same count and under the same terms, for `O=C(/C=C/c1ccc(Cl)cc1)c1cccc(Nc2nc(Nc3ccccc3)nc(Nc3ccccc3)n2)c1` the value was 96.9% (inactive). Same read-out and setting: for `N#Cc1nc(-c2ccccc2)oc1S(=O)(=O)N1CCOCC1` the value was 91% (inactive). The same measure, in the same setting: as for `O=C1Nc2ccccc2/C1=C\c1nc(-c2ccccc2)n2ccccc12`, the figure is 78.3% (inactive); as for `O=C(COc1ccc(-c2nc3ccccc3[nH]2)cc1)N=Nc1c(O)[nH]c2ccc(Cl)cc12`, 100% (inactive); as for `COc1ccc(NC(=O)c2sc3nc(C)c(C(=O)/C=C/c4cccc(OC)c4)cc3c2N)cc1`, 56.6% (inactive).

Regarding `COc1cnc2c(c1)C(=O)c1c-2n(CCCNCCO)c(=O)c2ccncc12`, the growth is -49.1% (active). The same measure, in the same setting: for `O=C(Nc1nc2ccc(F)cc2s1)c1cccnc1Nc1ccc(Cl)cc1` the value was 28.4% (inactive); for `N#CC1C=CN(CC(N)=O)c2ccc3cccnc3c21` (centres undefined), 96.9% (inactive). Take `COc1ccc(-c2nc3c(c(-c4ccccc4)nn3-c3ccccc3)c(-c3ccc(N4CCN(C)CC4)cc3)c2C#N)cc1`: the growth is 100% (inactive). On the same count and under the same terms, for `Cn1c(=O)c2[nH]c(N/N=C/c3ccccc3Br)nc2n(C)c1=O` the value was 96.6% (inactive); for `O=C(Nc1ccc(NC(=O)c2cc(=O)[nH]c3ccccc23)cc1)Nc1cccc(C(F)(F)F)c1`, 68% (inactive); for `O=C1C(Cl)=C(Oc2ccccc2)C(=O)c2ccccc21`, 53% (inactive). As to `CC(C)OC(=O)c1ccc2[nH]c(O)c(C(=Nc3ccc(N(C)C(=O)CN4CCN(C)CC4)cc3)c3ccccc3)c2c1`, the growth is -44.1% (active). The same measure, in the same setting: as for `O=C1C(Cl)=C(Nc2ccc(O)cc2)C(=O)N1Cc1ccc(Cl)cc1`, the figure is 65.3% (inactive); as for `COc1cc(OC)c2sc(-c3ccc(-n4cncc4-c4ccc(OC)c(OC)c4)cc3)nc2c1`, 53.4% (inactive); as for `CCN(CC)C(=S)SC(SC(=S)N(CC)CC)C(=O)c1nnn(-c2ccc([N+](=O)[O-])cc2)c1C`, 86.5% (inactive). In the case of `COc1cccc(CNc2ncnc3c2ncn3C2OC(CO)C(O)C2O)c1O` (centres undefined), the growth is 6.74% (active).

With `CC(C)c1ccc(COCc2cc(CN3CCCC3)c(O)c3ncccc23)cc1`, the growth is -9.84% (active). As to `O=C(NCc1ccccc1)Nc1ccccc1CNc1nc(Nc2ccc(OCCN3CCCC3)cc2)ncc1Cl`, the growth is 98.6% (inactive). The same measure, in the same setting: for `Cc1ccc(-n2c(=S)[nH]c3sc4c(c3c2=O)CCC(=O)C4)cc1` the value was 10.3% (inactive); for `Oc1c(Cl)cc(Cl)cc1/C=N/Nc1nnc(N/N=C/c2cc(Cl)cc(Cl)c2O)c2ccccc12`, 13.2% (inactive); for `CCCCCCC1(C)NCCO1` (centres undefined), 86.7% (inactive). Still for that read-out and setting: as for `Clc1ccc2c(c1)N(c1ncnc3ccc(-c4cnc5[nH]ncc5c4)cc13)CC2`, the figure is 8.23% (active).

On to `COC(=O)c1cc(-c2ccc(S(C)(=O)=O)cc2)[nH]c1N/N=C/c1c(Cl)cccc1Cl`, for which the growth is 58% (inactive). In the case of `C=CCn1c(SCC(=O)Nc2ccc(C(=O)/C=C/c3ccc(Cl)cc3)cc2)nnc1-c1cc(-c2ccc(S(N)(=O)=O)cc2)nc2ccccc12`, the growth is 71.9% (inactive). The same measure, in the same setting: as for `Cc1cc2c(O)c(-c3cc(Cl)ccc3Cl)c3sc(=O)oc3c2cc1C`, the figure is 52.2% (inactive).

For the compound `CC(=O)N(N=Nc1ccccc1)c1cccc2ccccc12`, the growth is 75.3% (inactive). Take `Cc1ccc(-c2nc3nc(-c4ccc(F)cc4)nc(N4CCNCC4)c3o2)cc1`: the growth was 91.1% (inactive). Still for that read-out and setting: as for `O=c1oc2ccc([N+](=O)[O-])cc2cc1Br`, the figure is 101% (inactive). Still for that read-out and setting: for `COc1ccc2nc(NC(=O)CSc3nnc4n3S(=O)(=O)c3ccccc3N4C)sc2c1` the value was 87.3% (inactive); for `Cc1ccc(-c2nn(-c3ccccc3)cc2C=C2C(=O)ON=C2C(C)C)cc1`, 75.8% (inactive). As to `Cc1cccc(N2CCN(CC(O)COc3ccc(Cl)cc3)CC2)c1` (centres undefined), the growth was 96.4% (inactive).

Consider `Cc1nc2c(=O)[nH]c(SCC(=O)Nc3cccc(F)c3)nc2[nH]c1=O`, for which the growth is 98.9% (inactive).

As to `CN(C)c1ccc(/C=C/C(=O)c2ccc(-n3cc(CN4CCN(c5cc6c(cc5F)c(=O)c(C(=O)O)cn6C5CC5)CC4)nn3)cc2)cc1`, the growth was 55.8% (inactive). The same measure, in the same setting: as for `COc1cc2c(c(OC)c1OC)-c1ccc(OC)c(=O)cc1[C@@H](NC(=O)CCl)CC2`, the figure is 20.8% (inactive); as for `O=C(Nc1cccnc1Nc1ccc(F)cc1)c1cn(Cc2cccc(Oc3ccccc3)c2)nn1`, 44.8% (inactive). The same measure, in the same setting: as for `COc1ccc(-c2ccc3cnc4sc(-c5ccc(OC)cc5)nc4c3n2)cc1`, the figure is 98.8% (inactive). On the same count and under the same terms, for `CN1CCN(c2ccc(NC(=O)c3cncnc3Nc3ccc(OCc4ccccn4)c(Cl)c3)cc2)CC1` the value was -69.9% (active).

In a further assay the test system is LOX IMVI melanoma. Described as above. As to conditions: 10 µM unless noted.
Regarding `O=C(/C=C/c1ccc(Cl)cc1)c1cccc(Nc2nc(Nc3ccccc3)nc(Nc3ccccc3)n2)c1`, the growth was 88.2% (inactive). The same measure, in the same setting: for `Cn1c(=O)c2[nH]c(N/N=C/c3ccccc3Br)nc2n(C)c1=O` the value was 104% (inactive). On the same count and under the same terms, for `O=C1C(Cl)=C(Nc2ccc(O)cc2)C(=O)N1Cc1ccc(Cl)cc1` the value was 57.7% (inactive); for `CC(C)c1ccc(COCc2cc(CN3CCCC3)c(O)c3ncccc23)cc1`, -33% (active). On the same count and under the same terms, for `Oc1c(Cl)cc(Cl)cc1/C=N/Nc1nnc(N/N=C/c2cc(Cl)cc(Cl)c2O)c2ccccc12` the value was -52.3% (active). As for `CN(C)c1ccc(/C=C/C(=O)c2ccc(-n3cc(CN4CCN(c5cc6c(cc5F)c(=O)c(C(=O)O)cn6C5CC5)CC4)nn3)cc2)cc1`, the growth was 20.3% (inactive).

As for `COc1cc2c(c(OC)c1OC)-c1ccc(OC)c(=O)cc1[C@@H](NC(=O)CCl)CC2`, the growth was -18.2% (active).

As to `O=C(Nc1cccnc1Nc1ccc(F)cc1)c1cn(Cc2cccc(Oc3ccccc3)c2)nn1`, the growth was 48.5% (inactive).

`COc1ccc(-c2ccc3cnc4sc(-c5ccc(OC)cc5)nc4c3n2)cc1`: the growth is 87% (inactive).
